Molecules are shown by their SMILES. Several values for one entry are separate records, joined by “and”; a condition that tells them apart may be missing. Identical values can stand only once. Inconclusive results are not listed. Activity calls are given as the source filed them.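 Rule for the calls, unless noted: active = compounds whose cell count with miR-34 switched on is under 0.7 times the count with it off; inactive = the rest.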

The values that follow come from PubChem BioAssay.

Test [1] concerns the target ATP-dependent translocase ABCB1 (Homo sapiens) (UniProt P08183). Description: P-glycoprotein substrate transport blockade – cell-based (AID 377; in the data active = fluorescence slope change above about 50%). As to conditions: MDR1-expressing cells, fluorescent substrate accumulation slope; stronger effect = higher value; concentration not given here.
A short description of test [2]: P. berghei load reduction in hepatocytes – cell-based, HepG2, luciferase luminescence, HepG2 viability, primary screen (AID 624349; in the data active = parasite load remaining mostly below about 12%, no sharp cut-off; inactive = mostly above about 10%;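 note: 100% = mean of DMSO negative control wells on the same plate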). The conditions noted are these: P. berghei liver stage in HepG2, luciferase luminescence, concentration not given here; parasite load remaining: stronger effect = lower value; viability: measured here: HepG2 viability without parasites.
Test [3] is described as follows: viability loss with induced miR-34 in A549 – imaging, A549 dox-inducible miR-34, nuclei and caspase counts, primary screen (AID 1347080). The conditions noted are these: A549 miR-34 inducible, Hoechst nuclei count, 48 h.
Test [4] is described as follows: MELAS cybrid and Rieske KO viability enhancers – cell-based, MELAS cybrids, Rieske KO mouse fibroblasts, CellTiter-Glo, primary screen (AID 1508586;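 active = mean z-score across replicates of 1.96 or higher in either the MELAS or the Rieske mutant cell line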;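 note: z relative to plate mean and SD of compound and empty wells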). As to conditions: low glucose. (In ATP-based viability assays light output follows the ATP content of the culture.)
Test [5] deals with Mitogen-activated protein kinase 7 (Homo sapiens) (UniProt Q13164). Description: Gal4-ERK5 driven luciferase induction – cell-based, HTS, primary screen (AID 1508626;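 active = luciferase signal above three times the same-plate solvent-only control wells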;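 note: luciferase driven by Gal4-ERK5 fusion binding five Gal4 sites before minimal TATA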). As to conditions: HeLa Gal4-ERK5 transactivation, 18 h, at 5 µM, stronger effect = higher value.
The nature of test [6]: galactose survival enhancers in mitochondrial complex I cybrids – cell-based, galactose medium, ATP luminescence, primary screen (AID 1645843;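 active = z-score of at least 1.8 in each of two replicates, scored against plate mean and spread of sample wells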;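 note: positive z means more ATP and so rescue of galactose-driven cybrid death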). The conditions noted are these: complex I mutant cybrid cells, 72 h, stronger effect = higher value.
A short description of test [7]: compounds altering viability of human ES cells (AID 493140; call rule not given here;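 note: cells exposed to compounds for four days before counting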). As to conditions: human embryonic stem cell survival screen; stronger effect = higher value.
Test [8] has as its target NAD(+) hydrolase SARM1 (Homo sapiens) (UniProt Q6SZW1). Description: blocking NAD cleavage by SARM1 SAM-TIR – cell lysate, NAD-Glo luminescence (AID 1508614;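 active = compound whose remaining NAD level is above about 45 nM, limit read from the data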;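 note: higher remaining NAD means stronger inhibition of SARM1 NADase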). As to conditions: SAM-TIR HEK293T lysate NADase, at 1 µM, stronger effect = higher value.
The mark [9] stands for this setting: stronger effect = lower value, cell number ratio, induced over uninduced.
Where [10] appears, read: measured here: relative caspase fold change +Dox/-Dox.
The mark [11] stands for this setting: measured here: total cells with miR-34 induction, stronger effect = lower value.
Setting [12] is: measured here: total cells without miR-34 induction.
[13] abbreviates: MELAS cybrid survival, CellTiter-Glo 48 h, stronger effect = higher value.
Where [14] appears, read: Rieske KO mouse fibroblast survival, CellTiter-Glo 72 h.

Chain of ATP-dependent translocase ABCB1 (Homo sapiens) (P08183 whole entry, looked up): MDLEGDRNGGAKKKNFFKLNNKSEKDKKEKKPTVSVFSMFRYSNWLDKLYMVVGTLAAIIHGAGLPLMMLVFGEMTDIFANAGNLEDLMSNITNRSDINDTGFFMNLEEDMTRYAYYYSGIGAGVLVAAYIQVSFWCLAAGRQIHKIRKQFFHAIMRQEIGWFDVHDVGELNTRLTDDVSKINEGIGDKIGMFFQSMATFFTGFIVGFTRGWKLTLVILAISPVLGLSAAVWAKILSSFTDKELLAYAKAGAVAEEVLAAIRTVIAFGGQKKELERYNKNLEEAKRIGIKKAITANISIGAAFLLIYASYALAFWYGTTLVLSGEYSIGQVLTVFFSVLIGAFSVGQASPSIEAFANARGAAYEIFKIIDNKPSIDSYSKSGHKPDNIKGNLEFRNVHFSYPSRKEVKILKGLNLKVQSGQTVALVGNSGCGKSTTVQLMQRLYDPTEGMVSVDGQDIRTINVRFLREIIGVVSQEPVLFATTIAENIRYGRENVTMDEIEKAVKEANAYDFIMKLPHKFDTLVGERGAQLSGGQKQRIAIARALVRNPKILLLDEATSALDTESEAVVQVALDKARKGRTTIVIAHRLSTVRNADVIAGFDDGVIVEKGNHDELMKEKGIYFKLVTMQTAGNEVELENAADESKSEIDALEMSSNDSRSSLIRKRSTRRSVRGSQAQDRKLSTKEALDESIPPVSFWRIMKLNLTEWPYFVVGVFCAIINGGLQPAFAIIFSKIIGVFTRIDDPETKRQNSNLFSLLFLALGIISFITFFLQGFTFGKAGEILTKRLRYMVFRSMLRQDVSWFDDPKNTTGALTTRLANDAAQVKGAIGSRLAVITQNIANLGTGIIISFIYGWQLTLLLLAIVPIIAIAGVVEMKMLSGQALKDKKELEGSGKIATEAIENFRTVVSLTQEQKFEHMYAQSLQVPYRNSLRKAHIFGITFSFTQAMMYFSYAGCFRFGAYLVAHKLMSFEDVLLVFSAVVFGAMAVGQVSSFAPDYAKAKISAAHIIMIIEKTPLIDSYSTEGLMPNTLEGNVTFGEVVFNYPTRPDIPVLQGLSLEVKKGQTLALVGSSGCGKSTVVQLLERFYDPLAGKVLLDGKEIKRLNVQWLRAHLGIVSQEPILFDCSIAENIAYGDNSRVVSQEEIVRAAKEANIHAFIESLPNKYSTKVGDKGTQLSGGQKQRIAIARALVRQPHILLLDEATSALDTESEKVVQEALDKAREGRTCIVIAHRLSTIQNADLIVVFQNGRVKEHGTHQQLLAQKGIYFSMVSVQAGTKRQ
Chain of NAD(+) hydrolase SARM1 (Homo sapiens) (Q6SZW1 whole entry, looked up): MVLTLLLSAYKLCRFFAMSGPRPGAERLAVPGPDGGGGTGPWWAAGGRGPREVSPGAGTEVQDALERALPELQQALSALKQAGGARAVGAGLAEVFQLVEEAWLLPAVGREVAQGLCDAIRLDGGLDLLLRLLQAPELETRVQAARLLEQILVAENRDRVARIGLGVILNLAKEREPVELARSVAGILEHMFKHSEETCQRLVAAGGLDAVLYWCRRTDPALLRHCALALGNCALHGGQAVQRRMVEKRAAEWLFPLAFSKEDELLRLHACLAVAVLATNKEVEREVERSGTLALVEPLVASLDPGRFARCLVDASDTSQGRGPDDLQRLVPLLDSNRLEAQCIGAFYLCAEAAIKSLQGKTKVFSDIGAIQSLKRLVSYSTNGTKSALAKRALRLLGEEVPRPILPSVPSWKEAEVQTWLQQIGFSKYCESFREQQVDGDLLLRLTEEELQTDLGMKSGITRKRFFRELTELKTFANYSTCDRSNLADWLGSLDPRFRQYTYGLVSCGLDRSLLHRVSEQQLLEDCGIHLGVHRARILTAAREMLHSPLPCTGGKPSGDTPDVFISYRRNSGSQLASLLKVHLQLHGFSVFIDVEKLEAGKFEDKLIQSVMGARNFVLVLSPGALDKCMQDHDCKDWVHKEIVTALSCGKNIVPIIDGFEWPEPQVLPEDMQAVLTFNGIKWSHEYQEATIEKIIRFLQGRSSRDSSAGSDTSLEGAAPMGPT
Chain of Mitogen-activated protein kinase 7 (Homo sapiens) (Q13164 whole entry, looked up, the tested form may be a part): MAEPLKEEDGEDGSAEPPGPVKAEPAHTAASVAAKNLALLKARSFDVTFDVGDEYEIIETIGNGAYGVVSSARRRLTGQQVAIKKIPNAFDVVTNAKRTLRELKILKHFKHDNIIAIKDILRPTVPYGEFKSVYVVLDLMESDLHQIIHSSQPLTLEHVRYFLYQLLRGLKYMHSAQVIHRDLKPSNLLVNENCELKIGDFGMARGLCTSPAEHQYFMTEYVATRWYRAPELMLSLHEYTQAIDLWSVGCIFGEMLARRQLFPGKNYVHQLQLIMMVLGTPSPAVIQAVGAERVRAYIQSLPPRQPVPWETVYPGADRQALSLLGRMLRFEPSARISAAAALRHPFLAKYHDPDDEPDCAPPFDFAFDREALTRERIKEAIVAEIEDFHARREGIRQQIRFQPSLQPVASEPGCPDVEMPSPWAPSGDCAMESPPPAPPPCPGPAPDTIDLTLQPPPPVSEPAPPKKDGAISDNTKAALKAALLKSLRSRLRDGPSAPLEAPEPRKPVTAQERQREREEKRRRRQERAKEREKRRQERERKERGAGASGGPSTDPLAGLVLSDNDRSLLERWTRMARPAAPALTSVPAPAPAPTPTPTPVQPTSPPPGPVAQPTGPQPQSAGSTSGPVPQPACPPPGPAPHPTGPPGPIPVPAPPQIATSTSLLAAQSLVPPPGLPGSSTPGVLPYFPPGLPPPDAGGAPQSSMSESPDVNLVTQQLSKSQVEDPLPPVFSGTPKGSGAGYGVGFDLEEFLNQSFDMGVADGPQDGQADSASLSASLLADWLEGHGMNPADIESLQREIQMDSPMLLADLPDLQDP

For the compound `C[C@@H]1CCC[C@H](C)N1NC(=O)c1ccc(Cl)c(S(N)(=O)=O)c1`, the fluorescence slope change in test [1] was 11.3% (inactive). The parasite load remaining in test [2] is 123% (inactive) and 80.9% (inactive). For the same compound, in test [2], the viability is 112% and 106%. The fold change was 0.884 (inactive) and 0.878 (inactive) in test [3] (setting [9]); 1.72 and 1.06 in test [3] (setting [10]). Moreover, the cell count in test [3] (setting [11]) is 9180 and 9670; in test [3] (setting [12]) it was 10400 and 11000. The z-score in test [4] (setting [13]) is 0.52 (inactive) and -0.675 (inactive); in test [4] (setting [14]), -0.0626 and -0.387; in test [6], 0.85 (inactive). Also, the luciferase signal in test [5] is 100 AU (inactive).
Consider `COc1cc(N(C)CC2COc3ccccc3O2)nc(N)n1` (stereo not drawn), for which the fold change in test [3] (setting [9]) is 0.844 (inactive); in test [3] (setting [10]), 2.02. Besides, the cell count in test [3] (setting [11]) was 3500; in test [3] (setting [12]), 4140. The z-score is 0.477 (inactive) in test [4] (setting [13]), -0.0472 in test [4] (setting [14]) and -0.58 (inactive) in test [6].
Turning to `Cc1cc(-c2csc(Nc3ccc(C(=O)O)c(O)c3)n2)ccc1F`, the figures for the fold change in test [3] (setting [9]) and in test [3] (setting [10]) were 0.849 (inactive) and 0.325, respectively. In addition, the cell count in test [3] (setting [11]) worked out at 8200; in test [3] (setting [12]), 9650. Moreover, the z-score in test [4] (setting [13]) was 2.38 (active); in test [4] (setting [14]), -0.525; in test [6] it was 1.02 (inactive).
Consider `CC(C)c1nc(CN(C)C(=O)NC(C(=O)NC(Cc2ccccc2)CC(O)C(Cc2ccccc2)NC(=O)OCc2cncs2)C(C)C)cs1` (stereo not drawn), for which the fold change was 0.948 (inactive) and 0.95 (inactive) in test [3] (setting [9]); 1.44 and 0.946 in test [3] (setting [10]). Also, the cell count in test [3] (setting [11]) is 7230 and 6000; in test [3] (setting [12]), 7630 and 6320. Moreover, the z-score is -0.434 (inactive) in test [4] (setting [13]), 0.643 in test [4] (setting [14]) and -0.03 (inactive) in test [6].
In the case of `CN(C)C(=O)c1cc(-c2[nH]ncc2-c2ccccc2)c[nH]1`, the fold change in test [3] (setting [9]) was 0.875 (inactive); in test [3] (setting [10]) it was 0.578. Moreover, the cell count is 7590 in test [3] (setting [11]) and 8680 in test [3] (setting [12]). Moreover, the z-score in test [4] (setting [13]) was 1.27 (inactive); in test [4] (setting [14]), 0.199; in test [6], -0.655 (inactive).
Regarding `CCCCCCCCCCCCCCCC(=O)NCC(=O)O`, the fold change was 0.908 (inactive) in test [3] (setting [9]) and 1.05 in test [3] (setting [10]). The cell count in test [3] (setting [11]) is 9030; in test [3] (setting [12]) it was 9940. Moreover, the z-score is -0.0953 (inactive) in test [4] (setting [13]), 0.105 in test [4] (setting [14]) and 1.27 (inactive) in test [6].
Take `CCn1ncc(NC(=O)Cn2cc(-c3ncnc4ccsc34)cn2)n1`: the figures for the fold change in test [3] (setting [9]) and in test [3] (setting [10]) were 0.848 (inactive) and 1.75, respectively. The cell count worked out at 8160 in test [3] (setting [11]) and 9620 in test [3] (setting [12]). In addition, the z-score in test [4] (setting [13]) is -0.432 (inactive); in test [4] (setting [14]), -0.147; in test [6], -0.53 (inactive).
Regarding `CO[C@@]1(NC(=O)C2SC(=C(C(N)=O)C(=O)O)S2)C(=O)N2C(C(=O)O)=C(CSc3nnnn3C)CS[C@@H]21` (stereo partly drawn), the survival in test [7] is 11.4 (inactive). In addition, the parasite load remaining in test [2] is 165% (inactive) and 73.4% (inactive). The viability in test [2] is 107% and 73.9%. The fold change was 0.873 (inactive) in test [3] (setting [9]) and 1.71 in test [3] (setting [10]). Also, the cell count in test [3] (setting [11]) worked out at 8700; in test [3] (setting [12]), 9980. Besides, the figures for the z-score in test [4] (setting [13]) and in test [4] (setting [14]) were -0.492 (inactive) and -0.132, respectively. Besides, in test [8], the remaining NAD was 10 nM (inactive).

Usually viability stands for a read-out of living cells in per cent, often relative to untreated cells.
